Data on 40 molecules can be found in PubChem BioAssay (NCATS).

Results filed as inconclusive are left out. Unmarked numbers belong to inactive results. Active and inactive are the calls of the source. Calls follow the shape of the dose curve; as a rule, active = well fitted inhibition curve with a large enough effect; inconclusive = small, poorly fitted or top-dose-only effect; inactive = no such curve, though single readings can be large or run the other way.
Potency is read from the fitted curve at half-maximal effect.

This test can be described thus: BET inhibitor-based combinations targeting novel dependencies in MECOM-rearranged (r) AML: OCI-AML3 cell line (AID 2202232). Also: nearly all actives have a fitted effect of over 35% in size. The note with it: CellTiter-Glo luminescence, 48 h; Potency: OCI-AML3 viability; series mostly up to 46 µM; viability (% of control): at the top concentration. An excerpt: Ecotropic viral insertion site 1 (EVI1) is located on chromosome 3q26.2 as part of the MECOM (MDS and EVI1 complex) locus. Under normal hematopoiesis, EVI1 is a regulator of hematopoietic stem cell maintenance and self-renewal and EVI1 levels decrease as the cells differentiate. In approximately 5-10% of de novo acute myeloid leukemia (AML) EVI1 is aberrantly expressed, including Chromosomal inv(3)(q21;q26.2) or t(3;3)(q21;q26.2) alterations (MECOM-r) that account for about 50% of AML with EVI1 overexpression 31. AMLs with high levels of EVI1 have a poor prognosis and an overall survival time averaging between 10-14 months. EVI1 overexpression confers resistance in leukemia cells, highlighting the need to develop new targeted therapies for EVI1 overexpressing AMLs.
Here, we performed an unbiased chemical drug screening by evaluating the single agent activity of a collection of 2,480 oncology-focused, approved and investigational drugs (NCATS Mechanism Interrogation Plates, MIPE v5.0) against a panel of seven AML cell lines. These included four MECOM-r cell-lines (AML-191, AML-194, UCSD-AML1 and HNT-34) and three non-MECOM-r AMLs (MV4-11, OCI-AML3 and SET-2). Exploiting the mechanistic redundancy built in the library, we identified target-level sensitivities in MECOM-r AML cells and relative activity as compared to other AML subtypes.
A collection of 2480 mechanistically annotated dugs (MIPE v5.0) was used to screen four 3q26.2 rearranged AML cell lines and three non-3q26.2 rearranged AML cell lines. This library purposely exploits redundancy by including multiple inhibitors of key onco-targets, while simultaneously encompassing mechanistic diversity, targeting more than 800 distinct mechanisms of action. Briefly, cells were seeded in 5 uL of growth media using a Multidrop Combi dispenser into 1536 well white polystyrene tissue culture treated plates (Corning) at a density of 500cells/well. For each cell-line, for each of the 2480 drugs in MIPE v5.0 library, an 11-point dose curve was generated via a 1536 pin-tool. Plates were incubated for 48 hr at standard incubator conditions, covered by a stainless steel gasketed lid to prevent evaporation. Cell viability was determined by luminescence based, Cell Titer Glo assay (Promega). In detail, 3 uL of Cell Titer Glo were added to each well and plates were incubated at room temperature for 15 min with a stainless-steel lid in place. Luminescence readings were taken using a Viewlux (PerkinElmer) with a 2 s exposure time per plate. Compound dose-response curves were normalized to DMSO and empty well controls on each plate. Quantitative drug activity data from dose-response curves was determined utilizing area Under the Curve (AUC) and Z-transformed AUC (Z-AUC, a mean-centering transformation applied to each individual cell-line screened).
Turning to `O=C(O)c1nn(Cc2ccc(Cl)cc2Cl)c2ccccc12`, the “viability (% of control)” value is 100%. As for `C#CCN(C)[C@H](C)Cc1ccccc1`, the “viability (% of control)” value was 84.8%.

Consider `C/C=C(\C)C(=O)N[C@@H](c1ccccc1)[C@@H](O)C(=O)O[C@H]1C[C@@]2(O)[C@@H](OC(=O)c3ccccc3)[C@@H]3[C@]4(OC(C)=O)CO[C@@H]4C[C@H](O)[C@@]3(C)C(=O)[C@H](OC(C)=O)C(=C1C)C2(C)C`, for which the Potency is 13.2 nM (active). On the same count and under the same terms, next, `C[C@@H]1C[C@@H]([C@H](O)CC2CC(=O)NC(=O)C2)C(=O)[C@@H](C)C1`: 1660 nM (active). For the molecule `Cc1cccc(C)c1NC(=O)CN1CCCC1=O`, the “viability (% of control)” value is 116%. For the molecule `C[C@@H]1O[C@@H](O[C@@H]2C=C3CC[C@@H]4[C@H](CC[C@]5(C)[C@@H](c6ccc(=O)oc6)CC[C@]45O)[C@@]3(C)CC2)[C@H](O)[C@H](O)[C@H]1O`, the Potency was 14.8 nM (active). With `O=c1cccc2n1CC1CNC[C@H]2C1`, the “viability (% of control)” value is 122%. Regarding `C/C1=C/C[C@@H](/C(C)=C/c2csc(C)n2)OC(=O)C[C@H](O)C(C)(C)C(=O)[C@H](C)[C@@H](O)[C@@H](C)CCC1`, the Potency is 59 nM (active). Take `CN[C@@H]1Cc2cccc3[nH]c(=O)n(c23)C1`: the “viability (% of control)” value is 118%.

On to `O=S(=O)(F)Cc1ccccc1`, for which the “viability (% of control)” value was 93.5%. As to `CCCCCCC(C)(C)c1cc(O)c2c(c1)OC(C)(C)C1CC=C(CO)C[C@H]21` (stereo not given in full), the Potency is 26300 nM (active).

In the case of `COc1cc(C)[nH]c(=O)c1CNC(=O)c1c(C)n([C@H](C)C2CCN(CC(F)(F)F)CC2)c2ccccc12`, the Potency was 14800 nM (active). `O=C(NCC1CCOCC1)c1cnc(Nc2ccc(Cl)cc2Cl)nc1C(F)(F)F`: the “viability (% of control)” value was 89.5%.

As for `C/C(=C\c1csc(C)n1)[C@@H]1C[C@@H]2O[C@@H]2CCC[C@H](C)[C@H](O)[C@@H](C)C(=O)C(C)(C)[C@@H](O)CC(=O)O1`, the Potency is 20.9 nM (active). For `C[C@]12CCC(=O)C(O)=C1CC[C@@H]1[C@@H]2CC[C@]2(C)C(=O)CC[C@@H]12`, the “viability (% of control)” value is 92.4% [at 92.2 µM]. Turning to `CC[C@@H](C(N)=O)N1CCCC1=O`, the “viability (% of control)” value was 107%. Consider `CC(C)[C@]12O[C@H]1[C@@H]1O[C@]13[C@]1(O[C@H]1C[C@H]1C4=C(CC[C@@]13C)C(=O)OC4)[C@@H]2O`, for which the Potency was 29.5 nM (active). For `C[C@@H]1CC[C@@]2(OC1)O[C@H]1C[C@H]3[C@@H]4CC=C5C[C@@H](O[C@@H]6O[C@H](CO)[C@@H](O[C@@H]7O[C@@H](C)[C@H](O)[C@@H](O)[C@H]7O)[C@H](O)[C@H]6O[C@@H]6O[C@@H](C)[C@H](O)[C@@H](O)[C@H]6O)CC[C@]5(C)[C@H]4CC[C@]3(C)[C@H]1[C@@H]2C`, the Potency is 7420 nM (active). With `N=c1c2c(-c3ccccc3)c(-c3ccccc3)n(Cc3ccccc3)c2ncn1C1CCC(O)CC1` (stereo not given), the Potency was 8330 nM (active).

As for `CCNC(=O)C[C@@H]1N=C(c2ccc(Cl)cc2)c2cc(OC)ccc2-n2c(C)nnc21`, the Potency is 742 nM (active).

With `C[C@]12Cc3cn[nH]c3C[C@@H]1CC[C@@H]1[C@@H]2CC[C@@]2(C)[C@H]1CC[C@]2(C)O`, the “viability (% of control)” value was 57.1%. Regarding `Cc1sc2c(c1C)C(c1ccc(Cl)cc1)=NC(CC(N)=O)c1nnc(C)n1-2` (stereo not given), the Potency is 93.4 nM (active). `CC(=O)Nc1ccc(OC[C@](C)(O)C(=O)Nc2ccc([N+](=O)[O-])c(C(F)(F)F)c2)cc1`: the “viability (% of control)” value was 102%. On the same count and under the same terms, next, `CNCC(O)c1ccc(O)cc1` (stereo not given): 103%. `Cc1sc2c(c1C)C(c1ccc(Cl)cc1)=NC(CC(=O)Nc1ccc(O)cc1)c1nnc(C)n1-2` (stereo not given): the Potency was 263 nM (active).

For the molecule `CCOP(=O)(OCC)C(C)NC(=O)N(CCCl)N=O` (stereo not given), the “viability (% of control)” value was 135%. Take `O=S(=O)(CC1CS1)c1ccc(Oc2ccccc2)cc1` (stereo not given): the Potency is 16600 nM (active). In the case of `Cc1sc2c(c1C)C(c1ccc(Cl)cc1)=N[C@@H](CC(=O)OC(C)(C)C)c1nnc(C)n1-2`, the Potency is 263 nM (active).

For the molecule `COc1ccc(C(=O)c2c(C)n(CCN3CCOCC3)c3ccccc23)cc1`, the Potency was 3720 nM (active). Regarding `CC(NC(C)(C)C)C(=O)c1cccc(Cl)c1` (stereo not given), the “viability (% of control)” value is 131%.

As for `CC(=O)N1N=C(c2ccc(N)cc2)c2cc3c(cc2C[C@H]1C)OCO3`, the “viability (% of control)” value was 78.4%. Regarding `CC(O)(CS(=O)(=O)c1ccc(F)cc1)C(=O)Nc1ccc(C#N)c(C(F)(F)F)c1` (stereo not given), the Potency was 4.2 nM (active). For `CC(=O)OC[C@H]1O[C@@H]([S-])[C@H](OC(C)=O)[C@@H](OC(C)=O)[C@@H]1OC(C)=O.CC[PH+](CC)CC.[Au]`, the Potency was 296 nM (active). For `CCCN1CCO[C@@H]2c3cc(O)ccc3OC[C@H]21`, the “viability (% of control)” value was 82.9%. As to `O=c1[nH]c2ccccc2n1C1CCN(Cc2ccc(-c3[nH]c4cc5ncnc5cc4nc3-c3ccccc3)cc2)CC1`, the Potency is 9340 nM (active).

For the molecule `CC[C@@]1(O)C(=O)OCc2c1cc1n(c2=O)Cc2cc3ccccc3nc2-1`, the Potency is 13.2 nM (active). `C/C(=C\c1csc(C)n1)[C@@H]1C[C@@H]2O[C@]2(C)CCC[C@H](C)[C@H](O)[C@@H](C)C(=O)C(C)(C)[C@@H](O)CC(=O)O1`: the Potency was 5.9 nM (active). Turning to `CCN(CC)C(=O)c1ccc(C2=CC3(CCNCC3)Oc3cccc(O)c32)cc1`, the “viability (% of control)” value is 68.9%. For `CC1(N2CCC(n3c([C@@H]4CCCNC4)nc4ccccc43)CC2)CCCCCCC1`, the Potency is 16600 nM (active). In the case of `COc1cccc2c1C(=O)c1c(O)c3c(c(O)c1C2=O)C[C@@](O)(C(=O)CO)CC3OC1CC(N2CCOC(OC)C2)C(O)C(C)O1` (stereo not given in full), the Potency was 4.7 nM (active).
